Screening data: PubChem BioAssay, National Center for Advancing Translational Sciences (NCATS)
SW480 rerep: A quantitative high throughput screen for small molecules that induce DNA re-replication in SW480 colon adenocarcinoma cells; actives 1.8% (n = 340,000); SW480 DNA re-replication, Hoechst DNA content imaging, 48 h; AID 624297, 2012; Potency, µM (top dose mostly 46.1 µM), for the others: at the highest dose re-replication activation, actives largely listed as activators; further: % of control where 0% means no effect; nearly all actives have a fitted effect of over 55% in size
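Image-based DNA-content assay: after two days of treatment, nuclei were labelled with the DNA dye Hoechst and imaged, and hits were compounds raising the count of nuclei showing high fluorescence intensity.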
MCF10A rereplic: A quantitative high throughput screen for small molecules that induce DNA re-replication in MCF 10a normal breast cells; Potency, µM (doses to about 46.1 µM), inactives show at the top dose activity, positive = re-replication, most hits filed as activators; AID 624296, 2012; actives 2.9% (n = 350,000); MCF 10A DNA re-replication, Hoechst nuclear intensity, 48 h; further: % of control where 0% means no effect; nearly all actives have a fitted effect of over 50% in size
KB-3-1 cytotox: qHTS assay for MDR1-selective chemotherapeutics: Primary screen using the parental adenocarcinoma cell KB-3-1; KB-3-1 viability, CellTiter-Glo ATP luminescence, 72 h; Potency, µM (titrated, usually from 46.1 µM), hits mostly cytotoxic; actives 1.4% (n = 400,000); AID 1347075, 2019; further: on the % scale 0 is the no-effect control and ±100 the full control effect; nearly all actives have a fitted effect of over 60% in size
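72 h, 37 °C compound treatment of KB-3-1 parental cells; CellTiter-Glo added, 10 min, luminescence read. Data corrected against DMSO-only plates and normalized before curve fitting.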
PINK1 modulator: A Quantitative High throughput Screen to Identify Chemical Modulators of PINK1 Expression. PINK1 immunofluorescence, high-content cytometry, 24 h. actives 0.2% (n = 410,000). Potency, µM (series often up to 76.6 µM), without a hit: top-dose activation (PINK1 increase), most hits filed as activators; active means well fitted activation curve with a large enough effect; inconclusive means small, poorly fitted or top-dose-only effect; cell line not stated here; further: % of control where 0% means no effect; nearly all actives have a fitted effect of over 65% in size
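Fluorescence from anti-PINK1 antibody, together with nuclear and cell stains, was scanned on a laser-scanning cytometer. Before staining, stable-line cells were incubated 24 hours with compounds at 5 concentrations; primary antibody 12 h at 10 degrees C.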
KB-V1 cytotox: qHTS assay for MDR1-selective chemotherapeutics: Primary screen using the drug-selected MDR subline cells KB-V1; KB-V1 MDR cells viability, CellTiter-Glo, 72 h; Potency, µM (highest dose often 46.1 µM), usual class: cytotoxic; actives 3.4% (n = 400,000); AID 1347076, 2019; further: on the % scale 0 is the no-effect control and ±100 the full control effect; nearly all actives have a fitted effect of over 60% in size
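Cells of the MDR subline KB-V1 are plated, dosed with compound at multiple concentrations, and incubated 72 h at 37 degrees C; CellTiter-Glo is then added and luminescence read after 10 min.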
The depositor's hits bear a star; i = inactive; ? = inconclusive; . = not tested or not shown; [ ] = remark or other dose. Only some compounds are listed: those with a hit (about 6.7% of all), similar ones and a draw of the others. Unless noted, the call rests on the fitted dose curve; in most records, active means well fitted curve in the direction sought with a large enough effect; inconclusive means small, poorly fitted or top-dose-only effect, or another doubt; inactive means no such curve, though single readings can be large; an effect the other way counts as inactive or inconclusive. Potency means the concentration at half of the fitted maximal effect.

SMILES	SW480 rerep	MCF10A rereplic	KB-3-1 cytotox	PINK1 modulator	KB-V1 cytotox
O=c1c2ccccc2nc(/C=C/c2ccccc2)n1-c1ccccc1O	?	?	i	0%	i
O=[N+]([O-])c1ccc(N2CCCC2)cc1N/N=C1\CN2CCC1CC2	23µM*	1%	i	-2%	21µM*
C/C=C(\C)C(=O)N[C@@H](c1ccccc1)[C@@H](O)C(=O)O[C@H]1C[C@@]2(O)[C@@H](OC(=O)c3ccccc3)C3[C@](C)(C(=O)[C@H](OC(C)=O)C(=C1C)C2(C)C)[C@H](O)C[C@H]1OC[C@@]31OC(C)=O (stereo partly specified)	1.5µM*	0.23µM*	0.0073µM*	7%	?
c1ccc(C(c2ccccc2)N2CCN(c3ccc4ccccc4n3)CC2)cc1	-5%	?	i	0%	i
Cc1ccc(C2(O)CC(C)N(C)CC2C)cc1 (stereo unspecified)	-6%	1%	i	-1%	i
C[N+]1(C)C2CC[C@H]1CC(OC(=O)[C@@H](CO)c1ccccc1)C2 (stereo partly specified)	?	9%	.	.	.
CC(C)Sc1nnc([C@@H](N)Cc2c[nH]c3ccccc23)o1	-4%	14%	i	44%[38.3 µM]	18µM*
Cc1nn(-c2nccs2)c2c1C(=O)CC(C)(C)C2Br (stereo unspecified)	?	?	i	9%	i
O=[N+]([O-])c1c(Cl)cccc1-c1c[nH]cc1Cl	14%	?	.	.	.
CN(C)C(=O)Oc1ccc(C(=O)c2ccccc2)cc1	0%	-3%	i	.	i
CN1C2CCC1CC(OC(=O)c1ccc(Cl)cc1)C2 (stereo unspecified)	-6%	12%	i	-2%	i
CCC(=O)O[C@H]1CC[C@H]2[C@@H]3CCC4=CC(=O)CC[C@]4(C)[C@H]3CC[C@]12C	-81%	?	i	2%	?
CCc1ccc(NP(=O)(Oc2ccccc2F)Oc2ccccc2F)cc1	27%	22%	i	-1%	i
CCCCn1c(O)c(C(CC)=NCCc2ccccc2)c(=O)[nH]c1=O	0%	6%	i	4%	?
c1ccc(CCN2CCOCC2)cc1	.	.	i	.	i
Cn1c(O)c(C(=Nc2ccccc2)SCc2ccc(Cl)cc2)c(=O)n(C)c1=O	28%	?	?	3%	5.2µM*
CNNC	.	.	.	1%	.
O=[N+]([O-])c1ccc(N2CCOCC2)c2c1no[n+]2[O-]	.	.	?	2%	5.2µM*
CN(C(=O)CNC(=O)OCc1ccccc1)c1ccc(Br)cc1C(=O)c1ccccc1Cl	12µM*	8.2µM*	2.3µM*	-1%	3.7µM*
CCOC(=O)[C@]12Cc3c(cc(OC)c(OC)c3OC)[C@H]1N(Cc1ccccc1)C(=O)c1ccccc12	0%	?	i	4%	?
CC(=O)O/C(=C1\CC2C3CC=C4CC(OC(C)=O)CCC4(C)C3CCC2(C)C1=O)C(F)(F)F (stereo unspecified)	-2%	?	?	?	10µM*
Clc1ccc(CCC(Cn2ccnc2)Sc2c(Cl)cccc2Cl)cc1 (stereo unspecified)	-56%	?	?	3%	21µM*
CCOP(=O)(OCC)c1nc(-c2cccc3ccccc23)oc1NCc1ccccc1	?	?	i	0%[38.3 µM]	9.2µM*
N#Cc1ccc(CN2CC3(CCNCC3)C2)cc1	.	.	.	-1%	.
CC12CCC(=O)C=C1CCC1C2C(O)CC2(C)C(O)CCC12 (stereo unspecified)	-11%	-6%	?	0%	?
SMILES	SW480 rerep	MCF10A rereplic	KB-3-1 cytotox	PINK1 modulator	KB-V1 cytotox
CC(C)c1ccc(OCC(=O)N2CCN(CCc3ccncc3)CC2)cc1	.	.	i	0%	i
CCC(C)OC(=O)c1c(N)n(Cc2cccs2)c2nc3ccccc3nc12 (stereo unspecified)	?	12µM*	?	5%	i
O=c1cc(C(F)(F)F)c2cc3c4c(c2o1)CCCN4CCC3	?	10µM*	i	-1%	i
CC1OC(OC2C(O)CC(OC3C(O)CC(OC4CCC5(C)C(CCC6C5CCC5(C)C(C7=CC(=O)OC7)C(O)CC65O)C4)OC3C)OC2C)CC(O)C1O (stereo unspecified)	1.8µM*	?	0.18µM*	-2%	?
COC(=O)c1ccc(COC(=O)c2nn(C)c(=O)c3ccccc23)cc1	-21%	-9%	i	1%	i
O=C(CS(=O)C(c1ccccc1)c1ccccc1)NO (stereo unspecified)	2%	0%	.	.	.
Oc1ccc2c3c1OC1c4[nH]c5ccccc5c4C[C@@]4(O)C(C2)N(CC2CC2)CC[C@]314 (stereo partly specified)	-17%	?	i	2%	i
O=C(Cc1c[nH]c2ccccc12)NNCc1ccc(N(CCCl)CCCl)cc1	16µM*	25%	?	0%	i
CCCCn1c(NS(=O)(=O)c2ccccc2)c(C(=O)OCC)c2nc3ccccc3nc21	16µM*	6.5µM*	i	?	?
O=C(c1ccc(Cl)cc1)C1CCCN(Cc2ccc3c(c2)OCCO3)C1 (stereo unspecified)	-15%	?	i	8%	i
N#Cc1cccc(NC(=O)CSc2nc3c(cc2C#N)N2CCC3CC2)c1	.	.	?	1%	i
C[C@H](O)[C@H]1CC[C@H]2[C@@H]3CCC4=CC(=O)CC[C@]4(C)[C@H]3CC[C@]12C	-13%	?	i	1%	15µM*
O=c1[nH]c2ccccc2n1C1CCN(C(c2ccccc2)c2nnnn2-c2ccc3c(c2)OCCO3)CC1 (stereo unspecified)	.	.	?	-1%	16µM*
O=C(CN1CC=C(c2ccccc2)CC1)NC(=O)NC1CCCCC1	-22%[1.84 µM]	21µM*	i	0%	i
COC1CC(O[C@H]2/C(C)=C/CC3CC(C[C@]4(CCC(C)C(C5CCCCC5)O4)O3)OC(=O)[C@H]3C=C(C)/C(=N/O)C4OC/C(=C\C=C\[C@@H]2C)[C@@]43O)OC(C)C1O (stereo partly specified)	8%	?	.	.	.
COc1cccc(C(c2nnnn2Cc2ccccc2)N2CCC(n3c(=O)[nH]c4ccccc43)CC2)c1OC (stereo unspecified)	.	.	?	-1%	18µM*
Nc1ccccc1C(=O)OCC(=O)N1CCc2ccccc21	1%	0%	i	0%	i
Cc1cc(-c2ccccc2)cc(C)[n+]1Cc1ccccc1	-18%[9.22 µM]	-14%	5.8µM*	-1%	i
Cn1ncnc2c(=O)n(C)c(=O)nc1-2	0%	18µM*	0.65µM*	-4%	0.73µM*
C/C(CC(c1ccccc1)c1c(O)c2ccccc2oc1=O)=N\NC(N)=S (stereo unspecified)	16µM*	-31%	i	5%	?
CCOc1ccc(-c2c(C)n(-c3ccc(OCC)cc3)c3[n+]2CCCCC3)cc1	?	?	1.6µM*	10µM*	i
CCCCCN1C(=O)c2cc(OC)ccc2[C@@]2(C(=O)OCC)Cc3cc(Cl)ccc3[C@@H]12	.	.	0.65µM*	-1%	1.6µM*
CCC1(c2ccccc2)CCC(=O)NC1=O (stereo unspecified)	-2%	7%	.	.	.
